# Hits are enriched below; roughly 2.4% of the tested compounds scored in any of these assays.
# D2 ag-1: agonists of human D2 dopamine receptor (beta-arrestin); P14416; DiscoveRx PathHunter D2 beta-arrestin, luminescence, 90 min; 100% = 57 uM dopamine signal; activation, % (concentration not given with the values); 360,000 tested, 0.084% active; in the data active means activation above about 40%
# Target sequence (P14416 whole entry, looked up): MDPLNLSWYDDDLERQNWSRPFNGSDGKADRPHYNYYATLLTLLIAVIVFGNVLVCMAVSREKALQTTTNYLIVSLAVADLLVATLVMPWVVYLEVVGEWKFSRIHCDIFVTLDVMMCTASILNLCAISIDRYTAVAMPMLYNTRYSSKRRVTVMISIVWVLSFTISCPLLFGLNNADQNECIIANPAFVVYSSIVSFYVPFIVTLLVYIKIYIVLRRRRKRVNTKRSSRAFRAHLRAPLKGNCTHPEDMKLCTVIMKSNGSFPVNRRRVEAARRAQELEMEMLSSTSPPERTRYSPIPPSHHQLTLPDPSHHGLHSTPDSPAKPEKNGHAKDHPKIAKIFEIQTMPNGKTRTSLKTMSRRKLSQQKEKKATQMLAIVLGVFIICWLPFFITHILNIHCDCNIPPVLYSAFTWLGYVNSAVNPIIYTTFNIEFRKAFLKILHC
#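 DiscoveRx PathHunter D2 beta-arrestin cells (2,100/well) attached overnight, then compound-stimulated 90 min at 37 C in HBSS/10 mM HEPES/0.1% Tween-20 buffer; beta-galactosidase complementation read by luminescence after 1 h at ambient temperature. Dopamine 57 uM final (EC100) as control.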
# D2 PAM-1: D2 dopamine receptor (human) potentiation | P14416 | HEK293 T-REx D2, calcium flux, EC20 dopamine potentiation | potentiation, % at 10 µM | 340,000 tested, 0.34% active;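 active means potentiation over 3 SD above the plate norm, cut at about 30% in these data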
#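 Calcium flux readout, no-wash dye, 1 read/s. Inducible HEK293 Trex D2 line, overnight 30 C. Compound alone 180 s (agonist flags), then EC20 dopamine, another 180 s to score potentiation.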
# D2 antagonist: antagonizes the human D2 dopamine receptor; HEK293 TREx D2 cells, calcium flux, dopamine EC80; 340,000 tested, 2% active; P14416; inhibition, % at 10 µM; in the data active means inhibition above about 30%; inactive means below that, where a call was filed
#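 Tetracycline-induced HEK293 TREx cells expressing D2 receptor forced-coupled to calcium signalling, loaded with no-wash calcium dye. Compounds added and calcium flux read 180 s, then dopamine added at EC80 and read a further 180 s.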
# D2 PAM-2: positive allosteric modulators of human D2 dopamine receptor; DiscoveRx D2 beta-arrestin cells, luminescence, 90 min; 100% = 57 uM dopamine signal; potentiation, % (no concentration beside the values); 360,000 tested, 0.23% active; AID 624464; in the data active means potentiation above about 50%
#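 PathHunter D2 cells, attached overnight at 37 deg C, received compound in DMSO plus dopamine at EC20 (50 nM final) for 90 min at 37 deg C. Beta-arrestin recruitment was read as luminescence after 1 h with detection reagent at ambient temperature.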
# D2 ag-2: D2 dopamine receptor (human) agonism; activation, % at 2 µM; 340,000 tested, 0.53% active; HEK293 T-REx D2 cells, calcium flux agonist mode; AID 485358;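 active means activation over 3 SD above normal in the single-dose calcium agonist read, cut at about 30% in these data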
#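 Agonism is scored from calcium flux in a force-coupled, inducible HEK293 cell line expressing D2, read kinetically for 180 s after compound addition against dopamine controls.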
# A number is an active result; i = inactive; ? = inconclusive; nt = not tested or not shown.
SMILES,D2 ag-1,D2 PAM-1,D2 antagonist,D2 PAM-2,D2 ag-2
COc1ccc(-c2cc(C(=O)Nc3cc(C)on3)no2)cc1,i,i,i,i,i
COc1ccc(NC(=O)CN(C)C(=O)CCSc2ccc(F)cc2)cc1,i,i,34,i,i
COc1ccc(CN2CCCC(CO)(Cc3ccc(F)cc3F)C2)cc1 (stereo not drawn),i,i,43,i,i
COc1cc(C(=O)O/N=C(\N)Cc2ccc([N+](=O)[O-])cc2)cc(OC)c1OC,?,i,i,?,i
Cn1c(CN2CCCCC2)nc2cc(NS(=O)(=O)c3ccc(Cl)cc3)ccc21,i,i,73,i,i
O=S(=O)(Nc1cccc(-c2ccc(N3CCCCC3)nn2)c1)c1cccs1,nt,i,nt,nt,nt
Cc1ccc(C(=O)Sc2cccccc2=O)cc1,i,i,37,i,i
O=C(C1CCCCC1)N1C[C@H](n2cc(C3CC3)nn2)[C@@H](O)C[C@@H]1c1ccc(Cl)cc1,i,nt,nt,i,nt
COc1ccc(Cl)cc1NC(=O)C(C)N1CCN(C/C=C/c2ccccc2)CC1 (stereo not drawn),i,i,i,i,i
COc1cc(C2Nc3cc(C)c(C)cc3NC3=C2C(=O)CC(C)(C)C3)ccc1OC(C)=O (stereo not drawn),i,i,i,i,i
CCCC(CCC)C(=O)Nc1cccc(-c2nc3cccnc3s2)c1,nt,i,nt,nt,i
Nn1c(SCC(=O)Nc2ccc3c(c2)OCO3)nnc1C1CCCCC1,i,i,31.0,i,i
Cc1nc([N+](=O)[O-])c(Br)n1CC(=O)c1ccc(F)cc1,i,i,34,i,i
C=CCn1c(-c2cc(OC)cc(OC)c2)n[nH]c1=S,i,i,i,i,i
CCCC(=O)N(CCN(C(=O)CCC)c1ccccc1)c1ccccc1,i,31.2,i,i,i
CC1=NN(C(N)=S)C(=O)C1N=Nc1ccccc1Cl (stereo not drawn),i,i,i,i,i
O=C(c1cccs1)N1CCN(C(=O)C2CCCO2)CC1 (stereo not drawn),i,i,37,i,i
Cc1ccc(C)c(C(O)c2ncc(-c3cccc(F)c3)[nH]2)c1 (stereo not drawn),i,nt,nt,i,nt
CCc1ccccc1NC(=O)C(CCSC)NS(=O)(=O)c1ccc2c(c1)oc(=O)n2C (stereo not drawn),nt,i,nt,nt,i
COc1ccc(C(=O)NCC(c2cccnc2)N2CCc3ccccc3C2)cc1 (stereo not drawn),nt,i,nt,nt,i
Fc1ccc(NC(=S)N/N=C/c2cccc(Br)c2)c(F)c1,i,48,i,i,i
CCOC(=O)c1cnn(-c2ccc(C(=O)Nc3cccc(C(C)=O)c3)cc2)c1N,nt,i,nt,nt,i
CCOc1ccc(NC(=O)CN2CCN(c3ccccc3C)CC2)cc1S(=O)(=O)N1CCCC1,i,i,34.7,i,i
COc1ccc(OC)c(NC(=O)CN2C(=O)CSc3ccc(S(=O)(=O)N4CCCC4)cc32)c1,i,33.1,i,i,i
O=c1[nH]cnc2nc(-c3ccccc3)c(-c3ccccc3)nc12,i,45.3,i,i,i
SMILES,D2 ag-1,D2 PAM-1,D2 antagonist,D2 PAM-2,D2 ag-2
CC1CCN(Cc2c(C#N)c3ccccc3n2C)CC1,i,i,74,i,i
CC(C)NC(=O)C1(c2ccccc2)CCOCC1,i,35,i,i,i
Cc1ccc(S(=O)(=O)Nc2cc3c(cc2NCc2ccccc2)n(C)c(=O)n3C)c(C)c1,nt,nt,nt,nt,i
O=c1[nH]c2cc3c(cc2cc1CN(CCc1ccccc1)Cc1nnnn1C1CCCC1)OCCO3,nt,i,i,nt,35
COc1ccc(/C=C2\N=C(SC)NC2=O)cc1,i,31,i,i,i
Cn1nc(-c2ccc(Cl)cc2)c2cc(C(=O)NCCCN3CCCC3)sc21,i,i,33,i,i
CCOc1cc(/C=C2\COc3ccccc3C2=O)cc(Br)c1OCC(=O)N(C)C,i,i,44.5,i,i
FC(F)(F)c1ccc(N2CCOCC2)c(NC2=NCCCCC2)c1,i,i,i,i,i
CCCN1C=CC(=C/C=C(\C#N)C(=O)OCC)C=C1,nt,i,i,nt,34
O=C(CCc1ccc(Oc2cc([N+](=O)[O-])cc([N+](=O)[O-])c2)cc1)NC1CCCC1,?,i,i,i,i

# From PubChem BioAssay
